# Test results published in PubChem BioAssay AID588675 (Johns Hopkins Ion Channel Center, 2011).
# Among all 310,000 compounds or so, about 1,900 (0.61%) were called active.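 How the source made its calls: active means plate-corrected calcium response at least 3 library SD above typical, normal starting fluorescence, not activating the receptor alone; inactive means the rest.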 For the sample, actives were picked, then their nearest neighbours and some compounds at random.
# Target: Mas-related G-protein coupled receptor member X1 (Homo sapiens) (UniProt Q96LB2)
# Experiment: allosteric enhancers of human MrgX1 signaling – HEK293 cells, Fluo-4 calcium flux, primary screen (AID 588675);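 further: compound read alongside a low EC10 to EC30 dose of BAM8-22 agonist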;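 on B-score: peak minus trough fluorescence over baseline measured at the second addition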
# Settings: MrgX1-HEK293, Fluo-4 calcium flux, FDSS, at 10 µM; stronger effect = higher value
# Chain of Mas-related G-protein coupled receptor member X1 (Homo sapiens) (Q96LB2 whole entry, looked up): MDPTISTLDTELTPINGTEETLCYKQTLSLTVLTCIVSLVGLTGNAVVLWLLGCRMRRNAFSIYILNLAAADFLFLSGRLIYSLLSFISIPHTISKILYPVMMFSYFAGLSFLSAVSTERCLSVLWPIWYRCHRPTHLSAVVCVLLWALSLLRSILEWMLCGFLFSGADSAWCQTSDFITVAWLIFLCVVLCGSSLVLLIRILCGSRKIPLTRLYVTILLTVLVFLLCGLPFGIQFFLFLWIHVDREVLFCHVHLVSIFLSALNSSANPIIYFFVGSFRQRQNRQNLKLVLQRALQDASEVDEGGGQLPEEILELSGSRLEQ
row,SMILES,B-score
1,Cc1ccc(-c2nn(CCC#N)cc2C(=O)O)cc1C,inactive
2,COc1ccc(S(=O)(=O)NCc2ccc(C(=O)N3CCC4(CC3)OCCO4)cc2)cc1,inactive
3,CN(C)C(=O)Oc1ccc2c(c1)O/C(=C\c1ccccc1)C2=O,inactive
4,CC[C@H]1CC2CN3CCc4c([nH]c5ccccc45)C(C(=O)OC)(C2)C13 (stereo not given in full),13 (active)
5,CCOC(=O)CC1=C(C(=O)OCC)C2(C(=O)N1)C(C(=O)OC)=C(N)Oc1ccccc12 (stereo not given),inactive
6,c1ccc(CC2CCCCN2)cc1 (stereo not given),inactive
7,Cc1nc2ccccn2c1P(=S)(N1CCCCC1)N1CCCCC1,13.5 (active)
8,CN(C)C(=O)Oc1ccc(OCc2cccc[n+]2C)cc1,inactive
9,O=C(COC(=O)c1ccccc1)Nc1ccc(Cl)cc1C(=O)c1ccccc1,inactive
10,C=CCN1C(=O)C2(C(C(=O)OCC)=C(N)Oc3c2c(=O)oc2ccccc32)c2ccccc21 (stereo not given),27.7 (active)
11,CC1CCCCN1Cc1cccnc1 (stereo not given),inactive
12,CN1CCc2cc3c(cc2[C@H]1[C@@H]1OC(=O)c2c1ccc1c2OCO1)OCO3,inactive
13,COC(=O)CN1C(=O)C2(C(C(=O)OC)=C(N)Oc3ccccc32)C2=C1CC(C)(C)CC2=O (stereo not given),inactive
14,O=Cc1cn(Cc2ccc(F)cc2Cl)c2ccccc12,inactive
15,CCOc1cccc(=NC2CCCCC2)c2c(C)[nH]c(C)c12,inactive
